Results on 110 molecules are retold here after PubChem BioAssay AID1117361 (Southern Research Institute, 2015).

Out of some 3,600 compounds screened, about 900 (25%) were called active. How the calls were made is not given here. A selection follows. Potency and affinity values are given separately.

This experiment deals with Protein Tat (Human immunodeficiency virus type 1 group M subtype B (isolate HXB2)) (UniProt P04608). Nature of the experiment: inhibitors of Tat binding to TAR RNA, dose response, counter-screen for Vif-APOBEC3G degradation inhibitor project, biochemical, fluorescence polarization, FAM-labeled TAR RNA (AID 1117361). The settings on record: outcome: dose series up to 100 µM unless noted; series mostly up to 100 µM; inhibition: at the top concentration. (In general: The purpose of a counterscreen is to sort out artefacts and off-target activity.)
What is called inhibition is the percentage by which the read-out fell short of the control. For `Clc1ccc(-c2nnnn2-c2ccc(Cl)c(Cl)c2)cc1Cl`, the “inhibition” value is 4.73% (inactive).

Regarding `CCc1nnc(SCC(=O)NC2CCCCC2)nc1CC`, the “inhibition” value is 13.6% (inactive). The same measure, in the same setting: the figure for `Fc1ccc(-c2nnc(Cc3nnc(-c4ccc(F)cc4)o3)o2)cc1` is 1.36% (inactive). On the same count and under the same terms, under `O=C(NCc1ccc2c(c1)OCO2)c1cc2ncc(Br)cn2n1` stands 25.9% (inactive); under `Cc1ccc2c(c1C)NC(=O)C2(O)CC(=O)c1ccc2c(c1)OCO2` (stereo not given), 2.73% (inactive). With `CCOc1ccc(N(CC(=O)NCCC2=CCCCC2)S(=O)(=O)c2ccccc2)cc1`, the molecule was classed as inactive. Still for that read-out and setting: under `CCNC(=O)OCC(CC)NC(=O)OCC(C)C` (stereo not given) stands “inactive”; under `Cc1cc(C)cc(-c2nnc(SCC(=O)NCc3cccs3)o2)c1`, “inactive”. As to `CCN(CC)c1ccc(/C=C2\C(=O)N(c3nnc(C)c(=O)[nH]3)N=C2C)cc1`, the molecule was classed as inactive. For `c1ccc(N2CCN(c3ccc4nncn4n3)CC2)nc1`, the “inhibition” value is 2.03% (inactive). Still for that read-out and setting: the figure for `Cc1noc(C)c1C(=O)N1CCN(c2ncccn2)CC1` is 2.7% (inactive); for `CCCCc1ccc(-c2nc(N)n[nH]2)cc1` it is 1.35% (inactive). Same read-out and setting: under `COCCCN1CC23C=CC(O2)C(C(=O)O)C3C1=O` (stereo not given) stands 8.11% (inactive).

For `CC1CCN(c2ccc([N+](=O)[O-])c(SCCO)c2)CC1`, the molecule was called inactive. `Cc1ccc(S(=O)(=O)NCCCOC(=O)Nc2ccncc2)cc1`: the “inhibition” value was 7.5% (inactive).

For `O=C(C1CCC(CNc2c(N3CCCCC3)c(=O)c2=O)CC1)N1CCN(C2CCCCC2)CC1` (stereo not given), the molecule was classed as inactive. In the case of `O=C(CSc1nnnn1-c1ccc2c(c1)CCC2)Nc1ccc2c(c1)OCCO2`, the molecule was classed as inactive.

In the case of `CCOC(=O)c1c(NC(=O)Cn2nnc(-c3ccccc3Cl)n2)sc(C)c1C`, the “inhibition” value was 0.68% (inactive). As to `COC(=O)C1=CN(CC2CCCO2)C=C(C(=O)OC)C1c1ccccc1C(F)(F)F` (stereo not given), the “inhibition” value is 4.77% (inactive). `Cc1cnc(NC(=O)CSc2nnc(CNc3ccc(F)cc3)n2CC2CCCO2)s1` (stereo not given): the “inhibition” value was 26.6% (inactive). Still for that read-out and setting: under `Cc1nn(Cc2ccccc2)c(C)c1C(=O)OCC(=O)c1cc(C)n(C2CC2)c1C` stands 12.2% (inactive); under `COc1ccc(OC)c(NC(=O)CSc2nc3ccccc3c(=O)n2CC2CCCO2)c1` (stereo not given), 1% (inactive). On to `[O-]/[N+](=C\C=C\c1ccccc1)c1ccccc1`, for which the molecule was classed as inactive.

As to `COc1ccc(C2CC(C(F)(F)F)n3nc(C(=O)NCc4c(C)nn(C)c4C)c(Cl)c3N2)cc1` (stereo not given), the outcome was inactive. As for `O=S1(=O)Nc2c(ccc3cccnc23)-c2ccccc21`, the “inhibition” value is 2.05% (inactive).

Regarding `CCN(CC)c1ccc(NC2=C(Cl)C(=O)c3ccccc3C2=O)cc1`, the “inhibition” value is 6.6% (inactive).

On to `O=C1CSC(c2cccnc2)N1Cc1cccnc1` (stereo not given), for which the “inhibition” value is 20.6% (inactive). Still for that read-out and setting: the figure for `COc1ccc(OCC(=O)O/N=C(\N)Cc2ccc(Cl)cc2)cc1` is 0.68% (inactive). Take `CCOC(=O)CN(C(=O)CSc1nnc(COc2ccc(OC)cc2)n1CC)c1ccccc1`: the molecule was classed as inactive. Same read-out and setting: the entry for `Oc1c(C(c2ccccc2)N2CCN(Cc3ccccc3)CC2)sc2ncnn12` (stereo not given) is “inactive”. On the same count and under the same terms, under `Fc1ccc(C(CCCn2nnc(-c3cccnc3)n2)c2ccc(F)cc2)cc1` stands “inactive”; under `Cc1nc2cc(NC(=O)Nc3ccc(N4CCOCC4)cc3)ccc2n1C`, “inactive”; under `Cc1cc(CN2C(=O)c3ccccc3C2=O)cc(N2CCOCC2)c1`, “inactive”. On to `Oc1ccccc1/C=N/Nc1nccnc1Cl`, for which the “inhibition” value was 5.46% (inactive). As to `COc1ccc(/C=C/c2nnc(NC(=O)CSc3ccc(C)cc3)s2)cc1`, the outcome was “inactive [at 50 µM]”.

As for `COC(=O)C(NC(=O)c1ccco1)(Nc1nc(C)cs1)C(F)(F)F` (stereo not given), the “inhibition” value was 8.78% (inactive). With `COC(=O)c1ccc(CSc2nc3ccccc3c(=O)n2-c2ccc(OC)c(OC)c2)o1`, the “inhibition” value was 3.38% (inactive). Take `C=CCN1C(=O)c2ccc(C(=O)N3CCN(c4ccccc4OC)CC3)cc2C1=O`: the call was inactive. Regarding `C=CCN1C(=O)CSc2ccc(C(=O)NCc3ccco3)cc21`, the “inhibition” value is 10.9% (inactive). The same measure, in the same setting: under `CCn1cc(C(=O)NCc2ccco2)c2cc(OC)c(OC)cc2c1=O` stands 2.73% (inactive).

Regarding `COC(=O)c1cc(OC)c(OC)cc1NC(=O)c1ccco1`, the molecule was called inactive. For the molecule `CCOC(=O)C1=C(CNCCc2ccc(Cl)cc2)NC(=O)NC1c1ccc2c(c1)OCO2` (stereo not given), the call was inactive. In the case of `CCSc1nnc(NC(=O)c2ccc3ccccc3n2)s1`, the “inhibition” value is 7.43% (inactive). Take `Cc1cc(C)n(-c2nc(Nc3ccccc3C(F)(F)F)nc(-n3nc(C)cc3C)n2)n1`: the outcome was inactive. The same measure, in the same setting: the entry for `O=C(CSc1ccc2nnc(-c3cccnc3)n2n1)NCC1CCCO1` (stereo not given) is “inactive”. Take `Cc1c(NC(=O)/C(C#N)=C/C2CC=CCC2)c(=O)n(-c2ccccc2)n1C` (stereo not given): the “inhibition” value is 6.08% (inactive). On the same count and under the same terms, under `O=C(c1ccccc1Cl)N(C(=O)c1ccccc1Cl)c1nccc(-c2cccs2)n1` stands 6.08% (inactive). The same measure, in the same setting: under `O=[N+]([O-])c1ccc(/C=N/Nc2nc(N3CCCC3)nc(N3CCCC3)n2)o1` stands 7.01% (inactive); under `Cc1ccccc1Cn1cc(NC(=O)c2cc(C3CC3)on2)cn1`, 8.25% (inactive); under `CCOC(=O)N1CCN(C(=O)C2CCCN(S(=O)(=O)c3ccc(C)cc3)C2)CC1` (stereo not given), 12.2% (inactive). `CCN1CCN(c2ccc(S(=O)(=O)N3CCCCC3)cc2NC(=O)Cc2ccc(Cl)c(Cl)c2)CC1`: the call was inactive. `Clc1ccc(Nc2nc(C3CC3)cs2)cc1`: the molecule was called inactive. The same measure, in the same setting: the entry for `CCN(c1cccc(C)c1)S(=O)(=O)c1cnc[nH]1` is “inactive”.

Turning to `Cn1nc(-c2ccc(Cl)cc2)c2cc(C(=O)N3CCN(C(=O)c4ccco4)CC3)sc21`, the “inhibition” value is 2.03% (inactive). Same read-out and setting: under `Cn1nc(-c2ccc(Cl)cc2)c2cc(C(=O)NCCCN3CCOCC3)sc21` stands 3.38% (inactive); under `O=C(O)CC(Cn1cnnn1)c1ccccc1` (stereo not given), 12.4% (inactive).

Take `COc1ccc(Cl)cc1N(C)C(=O)CCNC(=O)Cn1cnc2ccccc2c1=O`: the “inhibition” value was 6.82% (inactive).

As to `Cc1csc(=O)n1CC(=O)OCC(=O)c1ccc(Br)cc1`, the molecule was called inactive. As to `CCOc1cccc(CN2CCCC(C(=O)Nc3cccc(-n4cccn4)c3)C2)c1` (stereo not given), the “inhibition” value is 7.68% (inactive).

As to `CC(=O)Nc1ccc(S(=O)(=O)Nc2nnc(C(C)C)s2)cc1`, the outcome was inactive. The same measure, in the same setting: under `N#Cc1nc(-c2ccco2)oc1N1CCN(c2ccccc2)CC1` stands “inactive”. Take `CSc1nc(N2CCOCC2)c2c(c1C#N)CC(C)(C)OC2`: the “inhibition” value is 4.73% (inactive). On to `CCOc1cc(S(=O)(=O)N(CC)CC)c(OCC)cc1-n1cnnn1`, for which the “inhibition” value was 5.41% (inactive). Same read-out and setting: the figure for `Cc1nnc(NC(=O)c2ccc(S(=O)(=O)N(C)Cc3ccccc3)cc2)o1` is 3.41% (inactive). Consider `CC1(C)CC(Nc2ccc(Nc3ccccc3)cc2)CC(C)(C)N1`, for which the result was inactive. As for `CCC1=C2CC[C@H]3C(=O)NC(=O)[C@H]3[C@H]2[C@@]2(Cc3ccccc3)C(=NCC(=O)OC)OC(=O)N2C1=O`, the “inhibition” value was 1.65% (inactive).

`Nc1nc(Sc2ccc([N+](=O)[O-])c3nonc23)c2[nH]cnc2n1`: the “inhibition” value is 18.4% (inactive).

Consider `Nc1nc(SCc2nc3scc(-c4ccccc4)c3c(=O)[nH]2)n[nH]1`, for which the “inhibition” value is 3.67% (inactive). For `S=c1[nH]nc(Cn2nnc3ccccc32)n1-c1ccccc1`, the call was inactive.

For the molecule `COc1ccccc1C(=O)Nc1ccc(-c2nnc(SCC(=O)O)n2C)cc1`, the “inhibition” value is 18.1% (inactive). Consider `Cc1cc(C(=O)NNC(=O)CCC2CCCCC2)c(C)o1`, for which the result was inactive.

Consider `Cc1cc(/C=C2\SC(=S)NC2=O)c(C)n1C`, for which the “inhibition” value was 4.34% (inactive).

In the case of `CCOC(=O)c1c(-c2cccs2)csc1NC(=O)CC(C)C`, the “inhibition” value is 5.41% (inactive). Still for that read-out and setting: under `Cc1cc(/C=N/n2cnnc2)c(C)n1-c1cccc(Cl)c1` stands 14.9% (inactive); under `Cc1c(C=O)c(C=O)c(C)n1Cc1ccccc1`, 11.6% (inactive). Turning to `Cc1ccc(-n2nc(C(=O)O)c3ccccc3c2=O)cc1C`, the “inhibition” value is 0.68% (inactive). The same measure, in the same setting: the figure for `CC(=O)C1CCN(Cc2ccccc2)CC1` is 13% (inactive); for `Cc1ccc(C(=O)N2CCN(c3ccccc3)CC2)cc1C` it is 10.9% (inactive). Take `O=C(O)c1ccc(N2C(=O)c3cccnc3C2=O)cc1`: the molecule was classed as inactive. On the same count and under the same terms, the entry for `O=C(OC(C(=O)NCc1cccs1)c1ccccc1Cl)c1ccco1` (stereo not given) is “inactive”. `O=S(=O)(c1cccc2ccccc12)n1nnc2ccccc21`: the “inhibition” value is 2.7% (inactive). Still for that read-out and setting: the figure for `O=C(OCn1cncn1)c1ccc(Cl)cc1Cl` is 0.68% (inactive); for `CC(C)(C)OC(=O)N1CCC[C@H]1c1nnc(SC/C=C/c2ccccc2)o1` it is 9.46% (inactive). Same read-out and setting: under `Clc1ccc(C2=Nn3c(nnc3-c3cc(-c4ccccc4)n[nH]3)SC2)cc1` stands 8.78% (inactive). Consider `O=C(O)c1ccc2c(c1)N(Cc1cccc(F)c1)C(=O)CS2`, for which the outcome was inactive.

With `Cc1cc(NS(=O)(=O)c2cc(Cl)sc2Cl)no1`, the “inhibition” value is 4.34% (inactive). Regarding `O=C(O)c1cc(-c2ccccc2)on1`, the call was inactive. Consider `COc1ccc(C(=O)N2CCCC(C(=O)N3CCCCCC3)C2)cc1` (stereo not given), for which the “inhibition” value is 4.05% (inactive). `Cc1ccc(S(=O)(=O)N(C)CC(O)Cn2c3ccccc3c3ccccc32)cc1` (stereo not given): the “inhibition” value is 6.08% (inactive). With `COc1cc(/C=C2/C(=O)N(c3ccc(Br)cc3)N=C2C)cc(OC)c1OC`, the “inhibition” value was 5.68% (inactive). Turning to `CC(=O)Nc1ccc(OCC(=O)N2CCc3ccccc3C2)cc1`, the outcome was inactive. For `CCn1ncc(/C=C/C(=O)NCc2cn(C)nc2C)c1C`, the “inhibition” value is 4.05% (inactive). `Cn1c(=O)cc(SCC(=O)NCCCN2CCOCC2)c2ccccc21`: the outcome was inactive. As for `O=C(c1ccccc1)N1CCN(c2ccc(Cl)cc2)CC1`, the “inhibition” value is 12.8% (inactive).

Take `Cc1ccc(-c2nc(-c3ccccc3)no2)cc1`: the molecule was classed as inactive. For the molecule `Cc1cccc(C)c1NC(=O)Cn1c(=O)n(CCCC(=O)NCc2ccco2)c(=O)c2sccc21`, the “inhibition” value was 1.36% (inactive). Still for that read-out and setting: under `NS(=O)(=O)c1ccc(N=Nc2ccc(=O)[nH]c2O)cc1` stands 5.01% (inactive); under `COc1cc(NC(=O)CSCC(=O)N(C)C2CCCCC2)cc(OC)c1`, 1.65% (inactive); under `Cc1ccccc1OCC(=O)OCC(=O)c1ccc(OC(=O)c2ccccc2)cc1`, 3.67% (inactive).

For `c1coc(CNc2nc(-c3cccs3)cs2)c1`, the “inhibition” value is 20.6% (inactive). Same read-out and setting: under `Cc1ccc(Nc2nc(C(=O)NCc3ccco3)cs2)cc1` stands 12.8% (inactive). On to `COCCOC(=O)CC1=NC(=O)CS1`, for which the molecule was called inactive. `Cc1cc(C)c(Cc2c(C)nc3c(C(=O)NCc4ccco4)cnn3c2C)c(C)c1`: the “inhibition” value is 2.73% (inactive). For the molecule `Cc1cc(C(F)F)n2ncc(C(=O)NCc3ccccc3C(F)(F)F)c2n1`, the result was inactive.

As to `COc1cc(OC)cc(C(=O)NC(=S)N2CCN(c3ccc(C(F)(F)F)cc3[N+](=O)[O-])CC2)c1`, the “inhibition” value was 2.7% (inactive). For `CSCCC(NC(N)=O)C(=O)NCc1ccc(Cl)cc1` (stereo not given), the “inhibition” value is 2.7% (inactive). Take `COc1ccc(N2C(=O)CC(Sc3nc(C)c4c(n3)CCCC4)C2=O)cc1` (stereo not given): the “inhibition” value is 6.08% (inactive). Turning to `O=S(=O)(c1ccc(S(=O)(=O)N2CCCC2)cc1)N1CCCCCC1`, the molecule was called inactive. Turning to `CC(C)(C)c1ccc(S(=O)(=O)N2CCCCC2)cc1`, the “inhibition” value is 17.3% (inactive). On the same count and under the same terms, under `CC1=C(C(=O)OCCOc2ccccc2)C(c2ccc(C)o2)C2=C(CC(C)(C)CC2=O)N1` (stereo not given) stands 2.05% (inactive).
